Experimental data taken from the supplement of paper PMC7411054.
Counter-ions that a name gives are not always drawn.

Assays:
Assay in all cases: phenotypically active (imaging signature differs from DMSO and reproducible) at any of 0.3-9 uM (binary (1 = active, 0 = inactive)); higher = active
Settings in all cases: treatment time: 24 h
A549-ACTB-RAB5A = tested on: A549-ACTB-RAB5A
In short: (§1)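 Four wells per concentration (0.3, 1, 3 or 9 µM) were treated for 24 h in each of fifteen gene-edited reporter lines from A549, HepG2 and WPMY1 cells, then imaged live. After normalising live-cell features to solvent control wells, deviation was defined as ≥3 of 4 wells lying past the 95th percentile of control Euclidean distances. Reproducibility was defined as a median replicate Pearson correlation above the 95th percentile of non-replicates. Both had to hold for phenotypic activity.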

A549-CANX-COX4 = tested on: A549-CANX-COX4
In short: as §1

A549-GM130-SQSTM1 = tested on: A549-GM130-SQSTM1
In short: as §1

A549-TP53BP1-CLTA = tested on: A549-TP53BP1-CLTA
In short: as §1

A549-TUBA1B-RELA = tested on: A549-TUBA1B-RELA
In short: as §1

HepG2-ACTB-RAB5A = tested on: HepG2-ACTB-RAB5A
In short: as §1

HepG2-CANX-COX4 = tested on: HepG2-CANX-COX4
In short: as §1

HepG2-GM130-SQSTM1 = tested on: HepG2-GM130-SQSTM1
In short: as §1

HepG2-TP53BP1-CLTA = tested on: HepG2-TP53BP1-CLTA
In short: as §1

HepG2-TUBA1B-RELA = tested on: HepG2-TUBA1B-RELA
In short: as §1

WPMY1-ACTB-RAB5A = tested on: WPMY1-ACTB-RAB5A
In short: as §1

WPMY1-CANX-COX4 = tested on: WPMY1-CANX-COX4
In short: as §1

WPMY1-GM130-SQSTM1 = tested on: WPMY1-GM130-SQSTM1
In short: as §1

WPMY1-TP53BP1-CLTA = tested on: WPMY1-TP53BP1-CLTA
In short: as §1

WPMY1-TUBA1B-RELA = tested on: WPMY1-TUBA1B-RELA
In short: as §1

Measured: phenotypically active

C=CCC1(C(C)C#CCC)C(=O)NC(=O)N(C)C1=O (stereo not given) [methohexital]
inactive: A549-ACTB-RAB5A 0 | A549-CANX-COX4 0 | A549-GM130-SQSTM1 0 | A549-TP53BP1-CLTA 0 | A549-TUBA1B-RELA 0 | HepG2-ACTB-RAB5A 0 | HepG2-CANX-COX4 0 | HepG2-GM130-SQSTM1 0 | HepG2-TP53BP1-CLTA 0 | HepG2-TUBA1B-RELA 0 | WPMY1-ACTB-RAB5A 0 | WPMY1-CANX-COX4 0 | WPMY1-GM130-SQSTM1 0 | WPMY1-TP53BP1-CLTA 0 | WPMY1-TUBA1B-RELA 0

CC(C)CC(N(C)C)C1(c2ccc(Cl)cc2)CCC1 (stereo not given) [sibutramine]
inactive: A549-ACTB-RAB5A 0 | A549-CANX-COX4 0 | A549-GM130-SQSTM1 0 | A549-TP53BP1-CLTA 0 | A549-TUBA1B-RELA 0 | HepG2-ACTB-RAB5A 0 | HepG2-CANX-COX4 0 | HepG2-GM130-SQSTM1 0 | HepG2-TP53BP1-CLTA 0 | HepG2-TUBA1B-RELA 0 | WPMY1-ACTB-RAB5A 0 | WPMY1-CANX-COX4 0 | WPMY1-GM130-SQSTM1 0 | WPMY1-TP53BP1-CLTA 0 | WPMY1-TUBA1B-RELA 0

CN1CCc2cc3c(cc2[C@H]1[C@@H]1OC(=O)c2c1ccc1c2OCO1)OCO3 [bicuculine]
inactive: A549-ACTB-RAB5A 0 | A549-CANX-COX4 0 | A549-GM130-SQSTM1 0 | A549-TP53BP1-CLTA 0 | A549-TUBA1B-RELA 0 | HepG2-ACTB-RAB5A 0 | HepG2-CANX-COX4 0 | HepG2-GM130-SQSTM1 0 | HepG2-TP53BP1-CLTA 0 | HepG2-TUBA1B-RELA 0 | WPMY1-ACTB-RAB5A 0 | WPMY1-CANX-COX4 0 | WPMY1-GM130-SQSTM1 0 | WPMY1-TP53BP1-CLTA 0 | WPMY1-TUBA1B-RELA 0

CN1C(CC(O)c2ccccc2)CCCC1CC(O)c1ccccc1 (stereo not given) [Lobelanidine hydrochloride]
inactive: A549-ACTB-RAB5A 0 | A549-CANX-COX4 0 | A549-GM130-SQSTM1 0 | A549-TP53BP1-CLTA 0 | A549-TUBA1B-RELA 0 | HepG2-ACTB-RAB5A 0 | HepG2-CANX-COX4 0 | HepG2-GM130-SQSTM1 0 | HepG2-TP53BP1-CLTA 0 | HepG2-TUBA1B-RELA 0 | WPMY1-ACTB-RAB5A 0 | WPMY1-CANX-COX4 0 | WPMY1-GM130-SQSTM1 0 | WPMY1-TP53BP1-CLTA 0 | WPMY1-TUBA1B-RELA 0

CC1=C2[C@H]3OC(=O)[C@@H](C)[C@@H]3CC[C@@]2(C)C=CC1=O [alpha-Santonin]
inactive: A549-ACTB-RAB5A 0 | A549-CANX-COX4 0 | A549-GM130-SQSTM1 0 | A549-TP53BP1-CLTA 0 | A549-TUBA1B-RELA 0 | HepG2-ACTB-RAB5A 0 | HepG2-CANX-COX4 0 | HepG2-GM130-SQSTM1 0 | HepG2-TP53BP1-CLTA 0 | HepG2-TUBA1B-RELA 0 | WPMY1-ACTB-RAB5A 0 | WPMY1-CANX-COX4 0 | WPMY1-GM130-SQSTM1 0 | WPMY1-TP53BP1-CLTA 0 | WPMY1-TUBA1B-RELA 0

CCN(C(C)=O)c1cccc(-c2ccnc3c(C#N)cnn23)c1 [zaleplon]
inactive: A549-ACTB-RAB5A 0 | A549-CANX-COX4 0 | A549-GM130-SQSTM1 0 | A549-TP53BP1-CLTA 0 | A549-TUBA1B-RELA 0 | HepG2-ACTB-RAB5A 0 | HepG2-CANX-COX4 0 | HepG2-GM130-SQSTM1 0 | HepG2-TP53BP1-CLTA 0 | HepG2-TUBA1B-RELA 0 | WPMY1-ACTB-RAB5A 0 | WPMY1-CANX-COX4 0 | WPMY1-GM130-SQSTM1 0 | WPMY1-TP53BP1-CLTA 0 | WPMY1-TUBA1B-RELA 0

C=C(C)[C@H]1CN[C@H](C(=O)O)[C@H]1CC(=O)O [Kainic acid]
inactive: A549-ACTB-RAB5A 0 | A549-CANX-COX4 0 | A549-GM130-SQSTM1 0 | A549-TP53BP1-CLTA 0 | A549-TUBA1B-RELA 0 | HepG2-ACTB-RAB5A 0 | HepG2-CANX-COX4 0 | HepG2-GM130-SQSTM1 0 | HepG2-TP53BP1-CLTA 0 | HepG2-TUBA1B-RELA 0 | WPMY1-ACTB-RAB5A 0 | WPMY1-CANX-COX4 0 | WPMY1-GM130-SQSTM1 0 | WPMY1-TP53BP1-CLTA 0 | WPMY1-TUBA1B-RELA 0

C[C@]12Cc3cn[nH]c3C[C@@H]1CC[C@@H]1[C@@H]2CC[C@@]2(C)[C@H]1CC[C@]2(C)O [stanozolol]
inactive: A549-ACTB-RAB5A 0 | A549-CANX-COX4 0 | A549-GM130-SQSTM1 0 | A549-TP53BP1-CLTA 0 | A549-TUBA1B-RELA 0 | HepG2-ACTB-RAB5A 0 | HepG2-CANX-COX4 0 | HepG2-GM130-SQSTM1 0 | HepG2-TP53BP1-CLTA 0 | HepG2-TUBA1B-RELA 0 | WPMY1-ACTB-RAB5A 0 | WPMY1-CANX-COX4 0 | WPMY1-GM130-SQSTM1 0 | WPMY1-TP53BP1-CLTA 0 | WPMY1-TUBA1B-RELA 0

COc1ccc(OC)c(C(O)C(C)N)c1 (stereo not given) [methoxamine]
inactive: A549-ACTB-RAB5A 0 | A549-CANX-COX4 0 | A549-GM130-SQSTM1 0 | A549-TP53BP1-CLTA 0 | A549-TUBA1B-RELA 0 | HepG2-ACTB-RAB5A 0 | HepG2-CANX-COX4 0 | HepG2-GM130-SQSTM1 0 | HepG2-TP53BP1-CLTA 0 | HepG2-TUBA1B-RELA 0 | WPMY1-ACTB-RAB5A 0 | WPMY1-CANX-COX4 0 | WPMY1-GM130-SQSTM1 0 | WPMY1-TP53BP1-CLTA 0 | WPMY1-TUBA1B-RELA 0

NC(=O)CS(=O)C(c1ccccc1)c1ccccc1 (stereo not given) [modafinil]
inactive: A549-ACTB-RAB5A 0 | A549-CANX-COX4 0 | A549-GM130-SQSTM1 0 | A549-TP53BP1-CLTA 0 | A549-TUBA1B-RELA 0 | HepG2-ACTB-RAB5A 0 | HepG2-CANX-COX4 0 | HepG2-GM130-SQSTM1 0 | HepG2-TP53BP1-CLTA 0 | HepG2-TUBA1B-RELA 0 | WPMY1-ACTB-RAB5A 0 | WPMY1-CANX-COX4 0 | WPMY1-GM130-SQSTM1 0 | WPMY1-TP53BP1-CLTA 0 | WPMY1-TUBA1B-RELA 0

CN(C)NC(=O)CCC(=O)O [Daminozide]
inactive: A549-ACTB-RAB5A 0 | A549-CANX-COX4 0 | A549-GM130-SQSTM1 0 | A549-TP53BP1-CLTA 0 | A549-TUBA1B-RELA 0 | HepG2-ACTB-RAB5A 0 | HepG2-CANX-COX4 0 | HepG2-GM130-SQSTM1 0 | HepG2-TP53BP1-CLTA 0 | HepG2-TUBA1B-RELA 0 | WPMY1-ACTB-RAB5A 0 | WPMY1-CANX-COX4 0 | WPMY1-GM130-SQSTM1 0 | WPMY1-TP53BP1-CLTA 0 | WPMY1-TUBA1B-RELA 0

N#CC(O[C@@H]1O[C@H](CO[C@@H]2O[C@H](CO)[C@@H](O)[C@H](O)[C@H]2O)[C@@H](O)[C@H](O)[C@H]1O)c1ccccc1 (stereo not given in full) [Amygdalin]
inactive: A549-ACTB-RAB5A 0 | A549-CANX-COX4 0 | A549-GM130-SQSTM1 0 | A549-TP53BP1-CLTA 0 | A549-TUBA1B-RELA 0 | HepG2-ACTB-RAB5A 0 | HepG2-CANX-COX4 0 | HepG2-GM130-SQSTM1 0 | HepG2-TP53BP1-CLTA 0 | HepG2-TUBA1B-RELA 0 | WPMY1-ACTB-RAB5A 0 | WPMY1-CANX-COX4 0 | WPMY1-GM130-SQSTM1 0 | WPMY1-TP53BP1-CLTA 0 | WPMY1-TUBA1B-RELA 0
